Assay outcomes deposited in PubChem BioAssay by National Center for Advancing Translational Sciences (NCATS).
PLK1 PBD inh – PLK1 (human) polo-box domain binding inhibition. Plk1 PBD binding of FITC phosphopeptide, fluorescence polarization. Potency, µM, usual class: inhibitors. 360,000 tested, 2.8% active; note: series mostly up to about 57 µM; nearly all actives have a fitted effect of over 65% in size
G9a inh – G9a (human) methyltransferase inhibition | G9a H3K9 monomethylation, AlphaScreen, 2 h | Potency, µM (titrated, usually from 102 µM), most hits filed as inhibitors | 350,000 tested, 8.8% active; note: nearly all actives have a fitted effect of over 75% in size
Target sequence (Q96KQ7 913-1193 limits assumed): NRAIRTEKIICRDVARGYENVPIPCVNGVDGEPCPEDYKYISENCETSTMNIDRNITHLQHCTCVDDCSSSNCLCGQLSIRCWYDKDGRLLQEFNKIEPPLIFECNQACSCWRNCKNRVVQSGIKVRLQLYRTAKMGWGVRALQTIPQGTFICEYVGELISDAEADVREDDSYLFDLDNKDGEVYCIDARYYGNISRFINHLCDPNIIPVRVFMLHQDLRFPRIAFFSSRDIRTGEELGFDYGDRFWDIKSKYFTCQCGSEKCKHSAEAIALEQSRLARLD
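Quantitative HTS format: methyltransferase activity on a biotin-tagged H3K9 peptide is measured by AlphaScreen, using a rabbit anti-monomethyl-H3K9 antibody with streptavidin donor and anti-IgG acceptor beads. Final levels are 20 nM enzyme, 500 nM peptide, 20 uM SAM; 2 h RT.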
JMJD2A Tudor – blocks the human JMJD2A Tudor domain. AlphaScreen JMJD2A-Tudor / H3K4me3 peptide binding. Potency, µM (series often up to 114 µM), hits mostly inhibitors. 390,000 tested, 4.4% active. AID 504339; note: nearly all actives have a fitted effect of over 50% in size
Sfp PPTase inh – inhibitors of Bacillus subtilis Sfp phosphopantetheinyl transferase | 310,000 tested, 3.5% active | Biochemical Sfp PPTase activity, qHTS | Q9F4F7 | AID 1490 | Potency, µM, usual class: inhibitors;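 note: the enzyme is Sfp with the accession as filed and its product quenches rhodamine fluorescence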
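With Hepes-Na pH 7.6 buffer containing 10 mM MgCl2, Sfp (15 nM) modified BHQ-2-YbbR (12.5 uM) using rhodamine-CoA (5 uM). Two reads 30 minutes apart at 525/598 nm yielded each well's rate.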
BAZ2B inh – blocks human BAZ2B | Q9UIF8 | AlphaScreen BAZ2B-H3K14Ac peptide displacement | Potency, µM (titrated, usually from 114 µM), hits mostly inhibitors | 360,000 tested, 4.4% active | AID 504333; note: nearly all actives have a fitted effect of over 60% in size
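AlphaScreen luminescence quantifies BAZ2B engagement of H3K14Ac peptide; the protein and biotinylated peptide are both at 50 nM final, buffer PBS pH 7.4 with 0.01% Tween-20, all steps at room temperature.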
HP1b binding inh – blocks HP1-beta chromodomain binding to methylated histone tails | P83916 | AlphaScreen HP1-beta / biotin-H3K9me3 peptide binding | Potency, µM (titrated, usually from 114 µM), most hits filed as inhibitors | 390,000 tested, 0.56% active | AID 540317; note: nearly all actives have a fitted effect of over 70% in size
Target sequence (P83916 whole entry, looked up): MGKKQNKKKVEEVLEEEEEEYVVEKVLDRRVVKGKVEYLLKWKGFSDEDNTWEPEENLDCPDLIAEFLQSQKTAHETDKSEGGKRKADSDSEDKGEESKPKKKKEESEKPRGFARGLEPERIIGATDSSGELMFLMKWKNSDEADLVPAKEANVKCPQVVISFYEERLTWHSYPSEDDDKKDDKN
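Compound inhibition of the preformed complex between 50 nM HP1-beta and 50 nM biotinylated H3K9me3 peptide was read by AlphaScreen. Buffer was PBS pH 7.4 with 0.01% Tween-20. Incubations ran 30 min at room temperature, with 10 ug/mL donor/acceptor beads.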
Hits are given with their value; i = inactive; ? = inconclusive; nt = not tested or not shown; [ ] = another dose, or the depositor's remark. Sampled rows, rich in hits. Any-hit rate of the full collection: about 12%. Calls come from the whole dose curve; as a rule, active = well fitted curve in the direction sought with a large enough effect; inconclusive = small, poorly fitted or top-dose-only effect, or another doubt; inactive = no such curve, though single readings can be large; an effect the other way counts as inactive or inconclusive.

SMILES | PLK1 PBD inh | G9a inh | JMJD2A Tudor | Sfp PPTase inh | BAZ2B inh | HP1b binding inh
C=CCN=C1NN=C(c2ccc3c(c2)OCCO3)CS1 | i | 39.8µM | i | i | i | i
CSc1ccc(-c2sc(Nc3ccccc3)n[n+]2-c2ccc(F)cc2)cc1 | 29.9µM | 50.1µM | 56.2µM | i | ? | i
Cc1ccc(S(=O)(=O)N(C)c2ccc(OCC(=O)Nc3cccc(-n4cnnn4)c3C)cc2)cc1 | i | i[12.7 µM] | i | i | i | i
O=C(Nc1ccccc1)C1=C[C@@H](c2ccc(Br)cc2)C[C@@H](OCCCCO)O1 | i | ? | i | i | i | i
CCC(=O)c1c[nH]c(C(=O)NCc2cccs2)c1 | i | i[12.7 µM] | i | i | i | i
O=C(O)c1ccccc1C(=O)NNc1ccc(F)cc1F | i | 50µM | i | i | i | i
CCN(CC)S(=O)(=O)c1cccc(C(=O)/C=C2/N(C)c3ccccc3C2(C)C)c1 | i | i | i | i | i | i
CC1c2cc3c(cc2CCN1CC(=O)Nc1ccc(S(=O)(=O)N2CCCC2)cc1)OCCCO3 (stereo not given) | i | 71µM | i | i | ? | i
Cc1cc(-c2c(C)[nH]n(-c3ccc(Cl)cc3)c2=O)n(-c2ccccc2)n1 | i | i | i | i | i | i
COc1ccc([C@@H]2[C@H]3CN(C(C)=O)CC=C3C(C#N)=C(N)C2(C#N)C#N)c2ccccc12 | i | 45µM | i | i | i | i
COc1ccc(C)cc1-n1[nH]nnc1=S | i | 6.31µM | 25.1µM | i | i | i
COC(=O)[C@H](C)NC(=O)/C=C/c1ccc(OC)cc1 | i | 71µM | i | ? | i | i
CCC12CCCN3CCc4c(n(c5ccccc45)C(O)(C(=O)OC)C1)C32 (stereo not given) | i | 50µM | i | i | i | i
COc1ccccc1NS(=O)(=O)c1cc(NC(=O)c2cccs2)ccc1N1CCCC1 | 5.32µM | 1.58µM | ? | 20µM | i | ?
COc1ccc(N2CCC(CNC(=S)Nc3cccc(OC)c3)C2)cc1 (stereo not given) | nt | ? | nt | i | 16µM | nt
COc1ccc(OCC(=O)NC(Cc2c[nH]c3ccccc23)C(=O)O)cc1 (stereo not given) | nt | i | i | nt | i | i
Cc1ccc(C)c(C(=O)c2c(C)nc3sccn23)c1 | i | i | i | i | i | i
O=[N+]([O-])c1ccccc1/C=C/C=N/n1c(-c2ccccc2)n[nH]c1=S | ? | 3.16µM | 56.2µM | i | ? | ?
Cc1nnc(SCC(=O)Nc2nccs2)[nH]c1=O | 21.2µM | nt | i[11.4 µM] | i | i | i
Nc1cccc(-n2nnnc2CN2CCOCC2)c1 | 10.6µM | i | ? | i | i | i
N#C/C(=C/c1ccccc1Cl)c1nc2ccccc2c(=O)[nH]1 | nt | i | i | nt | i | i
CCN(c1ccccc1)S(=O)(=O)c1cccc(C(=O)NCC(c2ccc(F)cc2)N2CCOCC2)c1 (stereo not given) | i | nt | i | nt | nt | i
OC(c1ccc2ccccc2c1)c1ncc(-c2cccc3ccccc23)[nH]1 (stereo not given) | i | nt | nt | nt | nt | nt
CCOc1ccc(CNC(=O)Cn2nc(C)c3nn(-c4ccc(Cl)cc4)c(C)c3c2=O)cc1OC | nt | i | i | nt | i | i
Cc1ccc(SC(CC(=O)c2ccc(F)cc2)C(=O)O)cc1 (stereo not given) | ? | ? | i | 50.1µM | i | i
SMILES | PLK1 PBD inh | G9a inh | JMJD2A Tudor | Sfp PPTase inh | BAZ2B inh | HP1b binding inh
CC1CC(C)CN(C(=O)Cn2ncc3c([nH]c4ccccc43)c2=O)C1 (stereo not given) | 23.8µM | i | 25.1µM | i | i | i
CCC[C@@H]1Cc2ccccc2N1C(C)=O | i | i[0.501 µM] | i | nt | i | i
CC(=O)Cc1nsc(Nc2ccccc2)n1 | i | 79µM | i | i | i | i
O=C(O)c1ccc(NC(=S)NC(=O)c2ccc(-c3ccccc3)cc2)cc1 | ? | 18µM | ? | ? | ? | ?
CC1=NOC(=O)/C1=C/c1ccc(-c2ccc(Cl)cc2)o1 | nt | 4.47µM | nt | 31.6µM | ? | nt
C=CCOCC/C=C1/c2ccccc2C(OC)C1C (stereo not given) | nt | nt | nt | i | nt | nt
O=Cc1ccc(-n2cc(C=O)c3ccccc32)cc1 | i | i | i | i | i | i
Cc1cccc2c1CC(C)(C)N/C2=C\C(N)=O | ? | ? | i | i | i | i
Cc1ccsc1/C=C/C1=Cc2c(sc(NC(=O)CSc3n[nH]c(N)n3)c2C#N)C(C)(C)C1 | i | 35µM | ? | 40µM | ? | i
Cc1ccccc1OCC(O)Cn1c2ccccc2c2ccccc21 (stereo not given) | i | i | i | i | i | i
Cc1csc(SCC(=O)NC(=O)NCCC(C)C)n1 | i | i | i | i | i | i
CN(C)c1cccc(C(=O)OCC(=O)N(C)c2ccccc2)c1 | i | i | ? | i | ? | i
CCn1c(CNC(=O)c2ccco2)nnc1SCC(=O)c1ccc(F)cc1 | i | i | i | i | i | i
Cc1c(Cl)cccc1NC(=O)NCCOCCn1c(=O)oc2ccccc21 | nt | i | i | nt | i | i
COc1cccc(CC(=O)NN2C(=O)NC3(CCCCC3)C2=O)c1 | i | i | i | nt | i | i
COC1OC(COCc2ccccc2)C(N)C(OCc2ccccc2)C1OCc1ccccc1 (stereo not given) | i | nt | i | nt | nt | i
CCOC(=O)c1ccc(N2C(=O)CC(Sc3nnc(C)s3)C2=O)cc1 (stereo not given) | ? | 10µM | 50µM | 45µM | i | i
C=CCNC(=O)COC(=O)c1c2c(nc3ccccc13)CCC2 | ? | 39.8µM | 28.2µM | i | 50.1µM | ?
COc1ccc(N2CCN(c3oc(COc4ccc(Cl)cc4)nc3C#N)CC2)cc1 | i | ? | ? | i | 3.55µM | ?
Cn1cc(S(=O)(=O)c2ccccc2)c(=O)c2cc(F)c(N3CCN(c4ccc(F)cc4)CC3)cc21 | nt | i | i | nt | i | i
CCN(CC)S(=O)(=O)c1ccc(NN=C2CCN(C(C)C)CC2)c([N+](=O)[O-])c1 | i | 45µM | ? | i | ? | i
Cc1ccccc1-n1c(SCc2csc(Nc3ccccc3)n2)nnc1-c1cccnc1 | i | 25µM | ? | i | ? | i
O=S(=O)(c1ccc(Cl)nc1)N1CCCCC1 | i | i | i | i | i | i
COC(=O)c1c(NC(=S)NNC(=O)c2ccc(Cl)s2)sc(C(=O)N(C)C)c1C | i | 28µM | i | i | i | i
